Bioassay records deposited in PubChem by National Center for Advancing Translational Sciences (NCATS).
D1 antagonist: blocks dopamine activation of the human D1 receptor; P21728; HEK293 TREx D1 cells, calcium flux, dopamine EC80; hits give low values; activity change, negative = inhibition, % at 10 µM; 3.2% of 360,000 active; AID 504652; in the data active = activity change below about -30%
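Calcium flux readout: force-coupled, inducible Hek293 Trex D1 line, cells induced overnight at 30 C with tetracycline, dye-loaded 30–90 min at RT. Antagonism scored against EC80 dopamine challenge given 180 s after compound.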
TRHR agonist: TRH receptor (human) agonism | TRHR cells, calcium flux fluo-8, FDSS agonist mode | activation, % at 2 µM | 0.18% of 360,000 active | AID 493084
Target sequence (P34981 whole entry, looked up): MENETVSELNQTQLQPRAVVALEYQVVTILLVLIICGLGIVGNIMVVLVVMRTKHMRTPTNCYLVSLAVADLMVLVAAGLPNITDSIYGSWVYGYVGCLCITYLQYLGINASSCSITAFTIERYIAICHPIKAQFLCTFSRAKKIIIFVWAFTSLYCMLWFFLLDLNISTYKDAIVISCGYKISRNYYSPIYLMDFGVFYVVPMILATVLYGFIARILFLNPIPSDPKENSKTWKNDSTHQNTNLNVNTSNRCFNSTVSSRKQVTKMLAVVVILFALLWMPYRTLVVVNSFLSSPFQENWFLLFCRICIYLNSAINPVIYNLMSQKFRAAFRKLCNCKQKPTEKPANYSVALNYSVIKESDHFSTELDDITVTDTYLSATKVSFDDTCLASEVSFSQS
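Steps: seed TRHR cells overnight; add fluo-8 no-wash Ca dye, RT 30 min–1.5 h; record 10 s baseline; pin-transfer compounds; monitor fluorescence 1 cycle/s for the agonist window. Calcium increases flag candidate agonists.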
TRHR PAM: allosteric enhancers of human TRH receptor. P34981. TRHR cells, fluo-8 calcium fluorescence, EC20 TRH enhancement. enhancement, % at 2 µM. 0.66% of 360,000 active; in the data active = enhancement above about 30%
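Enhancer read-out: after compound pinning and an initial kinetic agonist-mode read, an EC20 of TRH (10 nM final) was injected and fluo-8 calcium signal (Ex 480/Em 530) followed at 1 s/cycle for 100 cycles in TRHR-expressing cells.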
D1 agonist: activates the human D1 dopamine receptor | activation, % at 2 µM | HEK293 T-REx D1 cells, calcium flux, agonist mode | 1% of 360,000 active | P21728 | AID 504660
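Tetracycline-induced HEK293 TREx D1 cells, force-coupled to calcium signalling, were dye-loaded with a no-wash calcium kit. Compound was pin-added after a 10 s baseline. Fluorescence was read kinetically at 1 cycle/s for 180 s, with calcium rises flagged as agonism.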
D1 PAM: enhances dopamine response at the human D1 receptor; P21728; HEK293 TREx D1 cells, calcium flux, dopamine EC20 potentiation; potentiation, % at 10 µM; 0.036% of 360,000 active; in the data active = potentiation above about 30%
LDHA block: LDHA (human) enzyme inhibition; P00338; purified LDHA, NADH/diaphorase-resazurin fluorescence; hits give low values; activity change, % (values are at about 110 or 230 µM); 0.15% of 480,000 active; AID 1347041; in the data active = activity change below about -30%
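Human LDH5 (2 nM) was incubated with 0.06 mM NADH and 0.2 mM pyruvate for 5 min at room temperature in Tris pH 7.4. Remaining NADH was coupled through diaphorase/resazurin, and resorufin fluorescence was read at 0 and 20 min.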
Large screens that a line does not name were inactive. Only some compounds are listed: those with a hit (about 3.6% of all), similar ones and a draw of the others. Cut-off read from the data, not from the text of the source, unless noted: active = activation above about 30%; inactive = the rest.

CCOc1cc2c(cc1OCC)-n1cccc1C(c1ccc(F)c(OC)c1)NC2 (stereo unspecified)	D1 antagonist -43, D1 agonist 66
C=CCOC(=O)C1=C(C)OC(N)=C(C(=O)OCC)C12C(=O)Nc1ccc(Br)cc12 (stereo unspecified)	none (no result: D1 antagonist, TRHR agonist, TRHR PAM, D1 agonist, D1 PAM)
CN(C)c1ccc(/C=C/[N+](=O)[O-])cc1	TRHR agonist 31, D1 agonist 92
COC(=O)C1=C(c2cccc(OCc3ccccc3)c2)C[C@@H]2CC[C@H]1N2C(=O)NCc1cc(C)oc1C(F)(F)F	D1 antagonist -31
COCCNC(=O)Cn1cc(C(=O)c2ccccc2)c2ccccc21	none (no result: D1 antagonist, TRHR agonist, TRHR PAM, D1 agonist, D1 PAM)
CN(Cc1cccs1)C(=O)CCl	none (no result: D1 antagonist, TRHR agonist, TRHR PAM, D1 agonist, D1 PAM)
Cc1[nH]c2ccccc2c1C=C(C#N)C#N	none (no result: D1 antagonist, TRHR agonist, TRHR PAM, D1 agonist, D1 PAM)
Cc1ccc(CNCCc2c[nH]c3ccccc23)c(C)c1	none (no result: D1 antagonist, TRHR agonist, TRHR PAM, D1 agonist, D1 PAM)
COc1ccc(Cc2nccc3cc(OC)c(OC)cc23)cc1OC	D1 antagonist -32
Cc1nn(-c2ccccc2)c2c1C(c1cnn(C)c1C)SCC(=O)N2 (stereo unspecified)	none (no result: D1 antagonist, TRHR agonist, TRHR PAM, D1 agonist, D1 PAM)
CC(C)N1CCN(Cc2ccco2)CC1	none (no result: D1 antagonist, TRHR agonist, TRHR PAM, D1 agonist, D1 PAM)
O=P(Nc1ccccc1)(Oc1ccccc1)Oc1ccccc1	none
CN1CC2(Cc3c1ccc1ccccc31)C(=O)NC(=O)N(C(C)(C)C)C2=O (stereo unspecified)	none (no result: D1 antagonist, TRHR agonist, TRHR PAM, D1 agonist, D1 PAM)
Cc1ccccc1-n1c(/C=C/c2ccc(N(C)C)cc2)nc2ccccc2c1=O	TRHR agonist 93, D1 agonist 197, D1 PAM 60
COc1cc(-c2c(C#N)c(N)nc3c2c(=O)nc2sccn23)ccc1OCc1ccccc1F	none (no result: D1 antagonist, TRHR agonist, TRHR PAM, D1 agonist, D1 PAM)
CC1=Nc2ccccc2/C1=C/c1c(O)[nH]c(=O)[nH]c1=O	none
Cc1ccc(-n2cc(CNC(C)Cc3cnccn3)c(-c3cccc(C)c3)n2)cc1 (stereo unspecified)	D1 agonist 37
CC(OC(=O)c1cn(C)c2ccccc12)C(=O)Nc1ccc(C(N)=O)cc1 (stereo unspecified)	none (no result: D1 antagonist, TRHR agonist, TRHR PAM, D1 agonist, D1 PAM)
O=C(Nc1cccc(C(F)(F)F)c1)OC1CN2CCC1CC2 (stereo unspecified)	none
CC(C)(C)c1ccc(O)c(N=Cc2c(O)ccc3ccccc23)c1	TRHR agonist 63, D1 agonist 258
CN1CCN(c2ccc([N+](=O)[O-])c(Sc3nncn3C)c2)CC1	none
CN1CCN(c2ccc([N+](=O)[O-])c(Sc3ccccn3)c2)CC1	D1 antagonist -70
O=C(CN1CC=C(c2ccccc2)CC1)N(C1CCCCC1)C1CCS(=O)(=O)C1 (stereo unspecified)	none (no result: D1 antagonist, TRHR agonist, TRHR PAM, D1 agonist, D1 PAM)
COC(=O)C1=C(c2cccc(OCc3ccccc3)c2)C[C@@H]2CC[C@H]1N2C(=O)NCc1ccc(OC)cc1	D1 PAM 41
CCCCn1c(O)c(C(CC)=NCc2ccc3c(c2)OCO3)c(=O)[nH]c1=O	D1 antagonist -34
Clc1ccccc1CNC1CN2CCC1CC2 (stereo unspecified)	none
CC(C)(C)N1C(=O)NC(=O)/C(=C\c2ccc3c(c2)CCN3CCCCl)C1=O	D1 antagonist -32
CCOc1ccc2nc(NC(=O)c3cccn(Cc4ccc(C)cc4)c3=O)sc2c1	none (no result: D1 antagonist)
CCOC(=O)C1(CCc2ccccc2)CCN(Cc2csc(C(C)=O)c2)CC1	none
O=S(=O)(NC1CCCCC1)OCC(Cl)(Cl)Cl	D1 antagonist -34
Cc1c(CCN)ccc2c1[nH]c1ccccc12	D1 antagonist -38
CN(c1ccc(OCC(=O)N2CCN(C/C=C/c3ccccc3)CC2)cc1)S(=O)(=O)c1cccs1	D1 antagonist -43
CC/C(CC(c1ccccc1)c1c(O)c2ccccc2oc1=O)=N\NC(N)=S (stereo unspecified)	D1 antagonist -32
CCOC(=O)C1=C(N)Oc2c(c(=O)oc3ccccc23)C12C(=O)N(C)c1ccccc12 (stereo unspecified)	D1 antagonist -67
COc1ccc(NP(=O)(Oc2ccccc2OC)Oc2ccccc2OC)cc1	none
CC(NC(=O)Cn1cc(C(=O)c2ccccc2)c2ccccc21)c1ccccc1 (stereo unspecified)	none (no result: D1 antagonist, TRHR agonist, TRHR PAM, D1 agonist, D1 PAM)
Cc1cccc(C)c1-n1nnnc1C1(NC(C)C)CCCCC1	none (no result: D1 antagonist, TRHR agonist, TRHR PAM, D1 agonist, D1 PAM)
COc1cccc(CCNCc2ccc(OC)c3ccccc23)c1	none (no result: D1 antagonist, TRHR agonist, TRHR PAM, D1 agonist, D1 PAM)
CCCCn1c(O)c(C(C)=NCCc2c[nH]c3ccccc23)c(=O)[nH]c1=O	none
O=C(/C=C/c1c[nH]c2ccccc12)c1c(O)n(CCc2ccccc2)c(=O)[nH]c1=O	TRHR agonist 40, TRHR PAM 47, D1 agonist 383, D1 PAM 39
CC(=O)O[C@H]1C[C@@H]2CC[C@@H]3[C@H](CC[C@]4(C)C(=O)CC[C@@H]34)[C@@]2(C)C[C@@H]1OC(C)=O	D1 antagonist -41
OC(c1cccc(Cl)c1)(c1cccc(Cl)c1)C1CN2CCC1CC2 (stereo unspecified)	D1 antagonist -35, D1 agonist 52
CC1(C)C[C@H]2C=C(C=O)[C@]3(C=O)C[C@]3(C)[C@H]2C1	D1 antagonist -57
Cc1cccc(C)c1OC(=O)Cc1ccccc1	D1 PAM 33
CC1CCC/C=C/C2CC(O)CC2C(O)/C=C/C(=O)O1 (stereo unspecified)	none
COC(=O)C1=C(c2ccc(F)cc2OCc2ccccc2)C[C@@H]2CC[C@H]1N2C(=O)NC1Cc2ccccc2C1	D1 antagonist -31
C=CCn1c(O)c(C(CC)=NCc2ccc3c(c2)OCO3)c(=O)[nH]c1=O	none
O=P1(Oc2ccccc2)OCCCS1 (stereo unspecified)	D1 antagonist -30
CC(NS(=O)(=O)OCC(Cl)(Cl)Cl)c1ccccc1 (stereo unspecified)	none
Oc1ccc(C[C@H]2NCCc3cc(O)c(O)cc32)cc1O	D1 antagonist -90
Cc1nn(C)c(C)c1C1SCC(=O)Nc2c1cnn2-c1ccccc1 (stereo unspecified)	none (no result: D1 antagonist, TRHR agonist, TRHR PAM, D1 agonist, D1 PAM)
CC(=O)OC1=CC[C@H]2[C@@H]3CC[C@H]4C[C@H](OC(C)=O)[C@@H](OC(C)=O)C[C@]4(C)[C@H]3CC[C@]12C	none
CCOC(=O)C1(CCc2ccccc2)CCN(Cc2cccc3cnccc23)CC1	D1 antagonist -45
O=c1c2ccccc2nc(/C=C/c2ccccc2O)n1-c1ccccc1O	D1 agonist 31 (no result: LDHA block)
CC(=O)Nc1ccc(S(=O)(=O)N2Cc3ccccc3-n3nncc3C2)cc1	LDHA block -30 (no result: D1 antagonist, TRHR agonist, TRHR PAM, D1 agonist, D1 PAM)
CC1(C)CSC(=NCc2ccccc2)N1	D1 antagonist -38, TRHR agonist 77, D1 agonist 152, D1 PAM 36
C=CCN1C(=O)NC(=O)/C(=C/C=C/c2ccccc2)C1=O	D1 antagonist -34
CC(Cc1cnccn1)NCc1c(C(=O)N2CCCCCCC2)nc2ccc(Cl)cn12 (stereo unspecified)	none
COc1ccc(CCn2c(O)c(C=Nc3ccc(F)cc3)c(=O)[nH]c2=O)cc1OC	TRHR PAM 38
CCCNC(=O)NC(=O)CCl	none (no result: D1 antagonist, TRHR agonist, TRHR PAM, D1 agonist, D1 PAM)
